Test results as given in PubChem BioAssay.
Activity calls are given as the source filed them.

Tests used:
[1] = test system: Plasmodium falciparum Sir2 (PF13_0152, Sir2A); assay: Plasmodium falciparum Sir2A binding compounds – biochemical, small-molecule microarray, 635 nm fluorescence, primary screen (AID 1098); details: fluorescence 635 nm, higher = more signal;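 further: score merges spot fluorescence intensity with its signal-to-noise ratio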
[2] = probe aDKK1 binding to arrayed compounds – biochemical, biotinylated probe, 635/667 nm fluorescence, primary screen (AID 1099); details: small-molecule microarray, higher = more signal;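 further: score merges 667nm spot fluorescence with signal to noise across triplicate slides; reference of the scale not given here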
[3] = probe aCHRDL2 binding to arrayed compounds – biochemical, biotinylated probe, 635/667 nm fluorescence, primary screen (AID 1100); details: small-molecule microarray, higher = more signal
[4] = change in splice reporter luminescence, either direction, cell-based, HEK293, spliceosome inhibition project, primary screen (AID 1101); details: HEK293 splicing luciferase reporter, 24 h, higher = more signal, called active from +8 up or from −8 down;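 further: HEK293 cells carrying a splicing-competent luciferase reporter gene; test concentration not given here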
[5] = target: Fibroblast growth factor 10 (Homo sapiens) (UniProt O15520); assay: compounds binding fibroblast growth factor 10 – biochemical, small-molecule microarray, 635 nm fluorescence, primary screen (AID 1102); details: FGF10 binding, fluorescence 635 nm, higher = more signal
[6] = test system: glycogen synthase kinase-3 (GSK3A per assay name; protocol says GSK3B); assay: compounds binding glycogen synthase kinase-3 – biochemical, small-molecule microarray, 635 nm fluorescence, GSK3A, primary screen (AID 1103); details: fluorescence 635 nm, higher = more signal; further: the record names both GSK3A and GSK3B
[7] = target: Epidermal growth factor receptor (Homo sapiens) (UniProt P00533); assay: compounds binding epidermal growth factor receptor – biochemical, small-molecule microarray, 635 nm fluorescence, primary screen (AID 1104); details: EGFR binding, higher = more signal;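 further: score merges 667 nm emission intensity with spot signal to noise over triplicate slides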
[8] = target: Follistatin-related protein 3 (Homo sapiens) (UniProt O95633); assay: compounds binding follistatin-related protein 3 – biochemical, small-molecule microarray, 635 nm fluorescence, primary screen (AID 1105); details: FSTL3 binding, higher = more signal;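 further: score merges emission near 667 nm and signal to noise per printed spot across three slides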
[9] = target: Dickkopf-related protein 1 (Homo sapiens) (UniProt O94907); assay: small molecules binding DKK1 protein – biochemical, small-molecule microarray, 635 nm fluorescence scan, primary screen (AID 1106); details: higher = more signal;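 further: score merges emission near 667 nm with signal to noise over three replicate slides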
[10] = test system: Inhibin beta A chain (activin A); assay: small molecules binding activin A – biochemical, small-molecule microarray, 635 nm fluorescence scan, primary screen (AID 1107); details: INHBA, higher = more signal;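 further: mouse activin A protein probed at 4.33 µg/mL on printed slides; score merges bound-protein fluorescence near 667 nm with spot signal-to-noise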

Sequence of Fibroblast growth factor 10 (Homo sapiens) (O15520 whole entry, looked up): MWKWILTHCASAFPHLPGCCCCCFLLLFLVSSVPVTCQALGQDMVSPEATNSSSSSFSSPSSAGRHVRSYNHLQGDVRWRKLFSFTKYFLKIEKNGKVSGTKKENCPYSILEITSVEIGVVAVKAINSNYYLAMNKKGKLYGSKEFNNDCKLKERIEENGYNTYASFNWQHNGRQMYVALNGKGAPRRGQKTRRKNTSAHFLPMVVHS
Sequence of Dickkopf-related protein 1 (Homo sapiens) (O94907 whole entry, looked up): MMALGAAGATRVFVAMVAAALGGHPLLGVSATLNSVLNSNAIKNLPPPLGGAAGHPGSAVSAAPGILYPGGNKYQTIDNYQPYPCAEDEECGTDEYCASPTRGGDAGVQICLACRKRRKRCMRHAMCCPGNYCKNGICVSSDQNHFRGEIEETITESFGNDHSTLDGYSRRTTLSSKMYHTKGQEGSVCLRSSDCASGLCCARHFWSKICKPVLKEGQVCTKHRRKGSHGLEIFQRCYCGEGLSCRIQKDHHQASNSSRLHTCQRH
Sequence of Epidermal growth factor receptor (Homo sapiens) (P00533 whole entry, looked up): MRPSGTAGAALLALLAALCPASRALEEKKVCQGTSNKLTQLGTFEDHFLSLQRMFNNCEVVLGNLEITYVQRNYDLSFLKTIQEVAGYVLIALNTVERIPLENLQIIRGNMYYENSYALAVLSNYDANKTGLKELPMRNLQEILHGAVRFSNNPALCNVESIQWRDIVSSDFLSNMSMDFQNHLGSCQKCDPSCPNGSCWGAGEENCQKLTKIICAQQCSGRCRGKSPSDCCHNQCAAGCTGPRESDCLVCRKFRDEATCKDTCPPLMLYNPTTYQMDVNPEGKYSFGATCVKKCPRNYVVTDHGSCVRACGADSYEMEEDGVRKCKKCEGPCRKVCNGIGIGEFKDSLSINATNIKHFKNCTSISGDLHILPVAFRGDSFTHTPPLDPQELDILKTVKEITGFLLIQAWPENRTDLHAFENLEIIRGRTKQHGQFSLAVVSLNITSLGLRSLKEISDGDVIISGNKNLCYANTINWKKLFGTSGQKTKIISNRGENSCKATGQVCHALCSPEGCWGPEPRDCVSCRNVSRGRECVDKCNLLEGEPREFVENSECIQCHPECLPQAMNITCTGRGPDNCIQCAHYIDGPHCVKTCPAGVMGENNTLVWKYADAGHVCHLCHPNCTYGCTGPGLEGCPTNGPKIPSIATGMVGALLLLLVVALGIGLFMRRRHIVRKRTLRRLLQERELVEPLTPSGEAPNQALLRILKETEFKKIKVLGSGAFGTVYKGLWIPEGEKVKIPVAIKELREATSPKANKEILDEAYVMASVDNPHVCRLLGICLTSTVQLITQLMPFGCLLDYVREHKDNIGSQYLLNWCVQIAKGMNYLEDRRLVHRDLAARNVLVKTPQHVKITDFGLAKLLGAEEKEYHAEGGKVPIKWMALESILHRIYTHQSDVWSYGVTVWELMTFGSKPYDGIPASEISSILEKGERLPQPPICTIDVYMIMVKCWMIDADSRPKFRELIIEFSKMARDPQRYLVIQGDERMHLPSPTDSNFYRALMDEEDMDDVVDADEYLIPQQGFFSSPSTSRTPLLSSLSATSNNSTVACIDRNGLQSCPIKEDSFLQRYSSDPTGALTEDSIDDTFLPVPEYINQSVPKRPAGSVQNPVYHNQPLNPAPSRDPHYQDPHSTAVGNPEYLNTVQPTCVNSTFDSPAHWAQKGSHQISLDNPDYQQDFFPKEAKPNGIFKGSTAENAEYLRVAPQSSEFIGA
Sequence of Follistatin-related protein 3 (Homo sapiens) (O95633 whole entry, looked up): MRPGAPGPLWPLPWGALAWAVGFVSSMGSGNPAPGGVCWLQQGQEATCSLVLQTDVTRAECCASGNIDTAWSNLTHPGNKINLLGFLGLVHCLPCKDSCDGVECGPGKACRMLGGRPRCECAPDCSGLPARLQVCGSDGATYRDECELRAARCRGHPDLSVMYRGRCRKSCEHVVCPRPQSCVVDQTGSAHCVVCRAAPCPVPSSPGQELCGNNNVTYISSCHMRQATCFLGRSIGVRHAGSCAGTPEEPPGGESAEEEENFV

Structure (SMILES) | composite z-score [1] | composite z-score [2] | composite z-score [3] | z-score [4] | composite z-score [5] | composite z-score [6] | composite z-score [7] | composite z-score [8] | composite z-score [9] | composite z-score [10]
CCOC(=O)[C@H](CC(C)C)NC(=O)CCC1CC(OC(=O)NCc2ccc3c(c2)OCO3)CC2(CCCC(COC(=O)NCCOC)O2)O1 (stereo not given in full) | 0.622 | -0.27 | -0.261 | -0.191 (inactive) | 0.495 | 0.627 | 0.184 | 0.864 | 0.336 | 0.637
C[C@H]1CC[C@@H](C(=O)O)N[C@@H]1c1cccc(N2CCCC2=O)c1 | 0.0371 | -0.154 | -0.496 | -0.00389 (inactive) | 0.184 | 0.631 | 0.376 | 0.285 | 0.153 | 0.292
CCOC(=O)NN=C1C[C@@H](O)[C@@H](O)[C@@H]2[C@@H]3C(=O)N(C[C@@H]4CCCO4)C(=O)[C@@H]3CC[C@H]12 | 0.348 | -0.0748 | -0.317 | 0.488 (inactive) | 0.515 | 0.417 | 0.401 | 0.264 | 0.504 | 0.17
CN1CCc2nc(-c3ccccc3)c(-c3ccccc3)cc2C1 | -0.0565 | -0.284 | -0.225 | 0.0199 (inactive) | 0.486 | 0.256 | 0.134 | 0.359 | 0.503 | 0.334
CCCNC(=O)OC[C@H]1O[C@H](CCON=C[C@@H](NS(=O)(=O)c2ccc(C)cc2)[C@H](C)C=CCC(=O)OC)C=C[C@@H]1Oc1ccc(OC)cc1 | -0.289 | -0.0175 | 0.0838 | -0.362 (inactive) | -0.0511 | -0.54 | -0.147 | -0.293 | -0.0968 | 0.32
COC(=O)[C@H](C)NC(=O)CCC1CC(OC(=O)NCc2cccc3ccccc23)CC2(CCCC(COC(=O)NCCOc3ccccc3)O2)O1 (stereo not given in full) | 1.1 | -0.357 | -0.413 | -0.834 (inactive) | 0.411 | 0.526 | 0.148 | 0.319 | -0.303 | -0.143
COc1ccc(O[C@H]2C=C[C@@H](c3ccccc3)O[C@@H]2COC(=O)CCC(C)=NOC[C@@H](O)COCc2ccco2)cc1 | -1.47 | -0.866 | 0.0183 | -0.909 (inactive) | -2.67 | -1.95 | -2.8 | -2.9 | -1.99 | -0.0879
CCOC(=O)CCN1C(=O)[C@H]2[C@H]3[C@H](O)[C@H](O)CC(=NNC(=O)OCC)[C@H]3CC[C@H]2C1=O | 0.533 | -0.55 | -0.799 | -0.24 (inactive) | 0.0385 | -0.542 | 0.459 | 0.567 | 0.913 | 1.26
CCN1C(=O)[C@H]2[C@H]3[C@H](O)[C@H](O)CC(=NOC[C@@H](O)COCc4ccco4)[C@H]3CC[C@H]2C1=O | 0.667 | -1 | -2.16 | 0.0809 (inactive) | -0.169 | 0.797 | 0.816 | 0.757 | 1.39 | 1.45
